ATXN2 expr inh: reduces ATXN2 reporter expression in HEK-293 cells; HEK-293 ATXN2-luciferase reporter, luminescence, 24 h; Potency, µM (titrated, usually from 57 µM), inactives show at the highest dose activity change, negative = inhibition, most hits filed as inhibitors; 360,000 compounds, 0.72% hits; also: % is scaled to controls: 0 for no effect and ±100 for the full control effect; nearly all actives have a fitted effect of over 55% in size
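ATXN2-luciferase reporter cells (luciferase flanked by upstream and downstream ATXN2 gene portions) were treated 24 h at 37 °C with compounds at up to 57 uM. SteadyGlo luminescence gave expression; GF-AFC fluorescence gave viability.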
HT1080NT lethal: kills 2HG-producing HT-1080-NT fibrosarcoma cells; HT-1080-NT fibrosarcoma viability, CellTiter-Glo ATP luminescence, 48 h; 360,000 compounds, 1.6% hits; Potency, µM (top dose mostly 46.1 µM), for the others: top-dose activity, negative = less viability, usual class: cytotoxic; AID 686970;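 also: NT is the 2HG producing partner of a matched IDH1 knockdown line; 0% = DMSO-treated cells and -100% = media-only wells without cells; nearly all actives have a fitted effect of over 55% in size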
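Viability of the 2HG-overproducing fibrosarcoma line after 48 hours of compound exposure at 37 degrees C was determined by luminescence with CellTiter-Glo, and concentration-effect curves were then fitted and categorized.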
HT1080 IDH1KD tx: toxicity to HT-1080 IDH1 knockdown cells (counter line). 360,000 compounds, 2% hits. HT-1080 IDH1 knockdown viability, ATP luminescence, 48 h. AID 686971. Potency, µM (doses to about 46.1 µM), without a hit: at the highest dose activity, negative = toxicity, most hits filed as cytotoxic;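 also: 0% = DMSO wells and -100% = cell-free medium wells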
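IDH1KD HT-1080 cells, 750/well, RPMI + 5% FBS; compound pinned after 2 h settling; 48 h, 37 °C; CellTiter-Glo luminescence; % activity normalised to DMSO and no-cell wells; curves fitted, classed by r2 and efficacy.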
KB-3-1 cytotox: kills parental KB-3-1 adenocarcinoma cells. KB-3-1 viability, CellTiter-Glo ATP luminescence, 72 h. Potency, µM (top dose mostly 46.1 µM), hits mostly cytotoxic. 400,000 compounds, 1.4% hits; also: % is scaled to controls: 0 for no effect and ±100 for the full control effect; nearly all actives have a fitted effect of over 60% in size
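Cytotoxicity in the drug-sensitive parental line KB-3-1 was scored as loss of CellTiter-Glo luminescence following 72 h incubation with compound. Values come from curve fitting of normalized concentration-response data.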
KB-V1 cytotox: kills drug-selected multidrug resistant KB-V1 cells | KB-V1 MDR cells viability, CellTiter-Glo, 72 h | 400,000 compounds, 3.4% hits | Potency, µM (doses to about 46.1 µM), most hits filed as cytotoxic; also: % is scaled to controls: 0 for no effect and ±100 for the full control effect; nearly all actives have a fitted effect of over 60% in size
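Readout: CellTiter-Glo luminescence, 10 min after addition. Cells: KB-V1 MDR subline, 72 h at 37 degrees C with compound. Analysis: corrected, normalized data fitted to concentration-effect curves.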
S2 tox: viability counter-screen for ATXN expression inhibitors. S2 cells (HEK-293 line with an ATXN2-luciferase reporter) viability, CellTiter-Fluor protease fluorescence, 24 h. Potency, µM (titrated, usually from 56.7 µM), usual class: cytotoxic. 400,000 compounds, 0.49% hits; also: nearly all actives have a fitted effect of over 40% in size
An asterisk follows results filed as active; [ ] = another dose, or the depositor's remark. Compounds with a hit are over-represented: about 6.2% of the library has one in this group of screens. Calls follow the shape of the dose curve; as a rule, active = well fitted curve in the direction sought with a large enough effect; inconclusive = small, poorly fitted or top-dose-only effect, or another doubt; inactive = no such curve, though single readings can be large; an effect the other way counts as inactive or inconclusive. Potency is read from the fitted curve at half-maximal effect.

Results for O=C(c1ccc2c(=O)n(-c3ccccc3)c(=S)[nH]c2c1)N1CCCCC1 ?
ATXN2 expr inh: -19%; HT1080NT lethal: -27%; HT1080 IDH1KD tx: -27%; KB-3-1 cytotox: 7.3µM*; KB-V1 cytotox: inconclusive; S2 tox: inactive

What do the screens show for `CSc1nnc(CNS(=O)(=O)c2ccc(F)cc2F)n1-c1ccccc1C`?
S2 tox: inactive

Results for Cc1cc(N2CCN(c3nc(-c4ccc([N+](=O)[O-])cc4)cs3)CC2)c2ccccc2n1 ?
ATXN2 expr inh: -35%; HT1080NT lethal: 18µM*; HT1080 IDH1KD tx: inconclusive; KB-3-1 cytotox: inactive; KB-V1 cytotox: inconclusive; S2 tox: inactive

How did COc1ccc(-n2nc(C(=O)NCC(=O)NCC3CCCO3)c3ccccc3c2=O)cc1Cl (centres undefined) do in these assays?
ATXN2 expr inh: -1%; HT1080NT lethal: -10%; HT1080 IDH1KD tx: -4%; KB-3-1 cytotox: inactive; KB-V1 cytotox: 9.2µM*; S2 tox: inactive

What do the screens show for `CCN1c2ccccc2NC2C1C(C(C)=O)C(=O)N2c1ccc(Cl)cc1` (centres undefined)?
ATXN2 expr inh: -37%; HT1080NT lethal: inconclusive; HT1080 IDH1KD tx: 16µM*; KB-3-1 cytotox: inactive; KB-V1 cytotox: inactive; S2 tox: inactive

What do the screens show for `CCc1cc(CC)c(/C=N/NC(N)=O)c(CC)c1`?
ATXN2 expr inh: -29%; HT1080NT lethal: -1%; HT1080 IDH1KD tx: -2%; KB-3-1 cytotox: inactive; KB-V1 cytotox: inactive; S2 tox: inactive

What do the screens show for `C=CCc1cc(Cl)ccc1OCCCNC(C)CC` (centres undefined)?
ATXN2 expr inh: -13%; HT1080NT lethal: inconclusive; HT1080 IDH1KD tx: inconclusive; KB-3-1 cytotox: inconclusive; KB-V1 cytotox: 13µM*; S2 tox: inactive

What do the screens show for `Cc1ccc(NC(=O)CCN2C(=O)c3cccc4cccc(c34)C2=O)cc1`?
ATXN2 expr inh: -10%; HT1080NT lethal: 14%; HT1080 IDH1KD tx: -2%; KB-3-1 cytotox: inactive; KB-V1 cytotox: inactive; S2 tox: inactive

How did CC(=O)Nc1ccc2ccccc2c1[N+](=O)[O-] do in these assays?
ATXN2 expr inh: 0%; HT1080NT lethal: 12%; HT1080 IDH1KD tx: -1%; KB-3-1 cytotox: inactive; KB-V1 cytotox: inactive; S2 tox: inactive

How did Cn1c(=O)c2cc(NC(=O)Nc3cccnc3)ccc2n1-c1ccc(C(C)(C)C)cc1 do in these assays?
ATXN2 expr inh: inconclusive; HT1080NT lethal: 21µM*; HT1080 IDH1KD tx: inconclusive; KB-3-1 cytotox: inconclusive; KB-V1 cytotox: inactive; S2 tox: inconclusive

What do the screens show for `O=C(N/N=C/C(Br)=C/c1ccccc1)c1ccncc1`?
HT1080NT lethal: -19%; HT1080 IDH1KD tx: inconclusive; KB-3-1 cytotox: inactive; KB-V1 cytotox: inactive

What do the screens show for `Cc1cccc(-c2nc(SCc3cc(=O)c4cccc(F)c4[nH]3)n[nH]2)c1`?
ATXN2 expr inh: -34%; KB-3-1 cytotox: inactive; KB-V1 cytotox: inactive; S2 tox: inconclusive

Results for c1ccc(-c2cc(N3CCOCC3)nc3ccccc23)cc1 ?
ATXN2 expr inh: -8%; HT1080NT lethal: -12%; HT1080 IDH1KD tx: inconclusive; KB-3-1 cytotox: inactive; KB-V1 cytotox: 21µM*; S2 tox: inactive

What do the screens show for `CCc1nc2ccc(C(=O)Nc3ccc(C(=O)N(C)C)cc3)cn2c1N(C)CCCc1ccccc1`?
ATXN2 expr inh: inconclusive; HT1080NT lethal: -6%; HT1080 IDH1KD tx: -10%; KB-3-1 cytotox: inactive; KB-V1 cytotox: inactive; S2 tox: 28µM*

Results for Cc1ccc(S(=O)(=O)N2CCCCC2CCNC(=O)C(=O)Nc2ccccc2F)cc1 (centres undefined) ?
ATXN2 expr inh: 6%; HT1080NT lethal: -4%; HT1080 IDH1KD tx: -1%; KB-3-1 cytotox: 7.3µM*; KB-V1 cytotox: 5.8µM*; S2 tox: inactive

What do the screens show for `CC(C)(C)NC(=O)c1ccc2c(c1)N(CC(=O)N1CCCC1)C(=O)C(C)(C)O2`?
ATXN2 expr inh: -22%; HT1080NT lethal: 3%; HT1080 IDH1KD tx: -1%; KB-3-1 cytotox: inactive; KB-V1 cytotox: inconclusive; S2 tox: inactive

How did O=[N+]([O-])c1ccc(-c2ccc(S(=O)(=O)NCCN3CCCC3)cc2)cc1 do in these assays?
ATXN2 expr inh: inconclusive; HT1080NT lethal: 18µM*; HT1080 IDH1KD tx: inconclusive; KB-3-1 cytotox: inactive; KB-V1 cytotox: inactive; S2 tox: inconclusive

What do the screens show for `O=C(CCS(=O)(=O)c1ccccc1)Nc1nc2ccc(F)cc2s1`?
ATXN2 expr inh: -11%; HT1080NT lethal: -15%; HT1080 IDH1KD tx: -10%; KB-3-1 cytotox: inconclusive; KB-V1 cytotox: inactive; S2 tox: inactive

What do the screens show for `COc1cc2c(cc1OC)C(C1C(=O)CCCC1=O)N(C(=O)CCl)CC2` (centres undefined)?
HT1080NT lethal: 3%; HT1080 IDH1KD tx: 0%; KB-3-1 cytotox: inactive; KB-V1 cytotox: inactive; S2 tox: inactive

What do the screens show for `Clc1ccc(SCc2csc(N3CCOCC3)n2)cc1`?
ATXN2 expr inh: 14%; HT1080NT lethal: -13%; HT1080 IDH1KD tx: -4%; KB-3-1 cytotox: inactive; KB-V1 cytotox: inactive

How did Nc1nc(Nc2ccccc2F)sc1C(=O)c1ccccc1 do in these assays?
ATXN2 expr inh: -9%; HT1080NT lethal: -10%; HT1080 IDH1KD tx: -27%; KB-3-1 cytotox: 10µM*; KB-V1 cytotox: inactive; S2 tox: inconclusive

Results for CN(C)S(=O)(=O)c1ccc(NC(=O)c2cc3ccccc3o2)cc1 ?
ATXN2 expr inh: 45%; HT1080NT lethal: -16%; HT1080 IDH1KD tx: 1%; KB-3-1 cytotox: inactive; KB-V1 cytotox: 21µM*; S2 tox: inactive

Results for CC(=NO)c1ccc2c(c1)Cc1cc([N+](=O)[O-])ccc1-2 ?
ATXN2 expr inh: 29%; HT1080NT lethal: 3%; HT1080 IDH1KD tx: -3%; KB-3-1 cytotox: 15µM*; KB-V1 cytotox: 7.3µM*; S2 tox: inactive

What do the screens show for `C[C@@H]1[C@H](C)CC[C@]2(C(=O)O)CC[C@]3(C)C(=CC[C@@H]4[C@@]5(C)C[C@@H](O)[C@H](O)[C@@](C)(CO)[C@H]5CC[C@]43C)[C@@H]12`?
ATXN2 expr inh: 2%
